Measurements reported in PubChem BioAssay (NCI).
Where “and” joins values, the source holds several entries; their conditions need not be identical. Equal values may be shown once. About 79,000 compounds went through this panel and 15% of them were active in at least one assay; those are over-represented in the sample as a whole. Calls of active or inactive are those of the source. Cut-off read from the data, not from the text of the source: active = growth inhibition above about 70%; inactive = the rest.

Tests used:
[1] = NCI Yeast Anticancer Drug Screen. Data for the mec2-1 strain (AID 157); settings: S. cerevisiae mec2-1 strain, hits give high values
Procedure, shortened: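 Mutant yeast (mec2-1) grown with compound; growth inhibition relative to vehicle control reported.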

[2] = NCI Yeast Anticancer Drug Screen. Data for the sgs1 mgt1 strain (AID 161);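 note: 0% = growth of cultures given vehicle only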; settings: S. cerevisiae sgs1 mgt1 strain, hits give high values
Procedure, shortened: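 Growth of a repair-deficient yeast mutant was monitored after compound treatment and expressed as inhibition relative to vehicle-treated cultures.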

[3] = NCI Yeast Anticancer Drug Screen. Data for the cln2 rad14 strain (AID 165);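 note: 0% = growth equal to vehicle treated cultures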; settings: S. cerevisiae cln2 rad14 strain, hits give high values
Procedure, shortened: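 Readout is yeast growth inhibition versus vehicle-treated controls, using a strain with cln2 and rad14 alterations exposed to compound.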

[4] = NCI Yeast Anticancer Drug Screen. Data for the bub3 strain (AID 167); settings: S. cerevisiae bub3 mutant strain, hits give high values
Procedure, shortened: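 Compounds were applied to a genetically altered yeast strain carrying a cell-cycle control defect. Growth inhibition was scored against vehicle-treated controls.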

[5] = NCI Yeast Anticancer Drug Screen. Data for the mlh1 rad18 strain (AID 175); settings: S. cerevisiae mlh1 rad18 strain growth inhibition, hits give high values
Procedure, shortened: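 Genetically defined yeast (DNA repair-deficient) exposed to compounds; growth inhibition determined relative to vehicle.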

[6] = NCI Yeast Anticancer Drug Screen. Data for the rad50 strain (AID 155);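 note: 0% = growth of vehicle-only cultures of the same strain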; settings: S. cerevisiae rad50 strain growth inhibition, hits give high values
Procedure, shortened: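 Yeast carrying a defined DNA repair defect were exposed to test compounds, and growth was compared with vehicle-treated controls to give percent inhibition.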

[7] = at 5.0 µM (retest, dose inferred, filed as 0.5)
[8] = at 50.0 µM (retest, dose inferred, filed as 5.0)

Measured: growth inhibition

S=c1c2cn[nH]c2nc2scc(-c3ccc(Cl)cc3)n12
active: [1]; [8] 97% | [2]; [8] 98% | [3]; [8] 98% | [4]; [8] 97% | [5]; [8] 97%
inactive: [1]; [7] -29% | [1]; at 50.0 µM 49.7% | [2]; [7] -27% | [2]; at 50.0 µM 65.9% | [3]; [7] 24% | [3]; at 50.0 µM 33.9% | [4]; [7] -4% | [4]; at 50.0 µM 49% | [5]; [7] 11% | [5]; at 50.0 µM 30.6%

COC(=O)c1ccc(CCc2cc(O)ccc2O)cc1
active: [1]; [7] 74% | [1]; [8] 100% | [1]; at 50.0 µM 98.5% | [2]; [7] 70% | [2]; [8] 99% | [2]; at 50.0 µM 98% | [3]; [8] 99% | [3]; at 50.0 µM 88.8% | [4]; [8] 99% | [4]; at 50.0 µM 98.5% | [5]; [7] 88% | [5]; [8] 99% | [5]; at 50.0 µM 98.8%
inactive: [3]; [7] 27% | [4]; [7] 52%

O=C(NCCCCCCNC(=O)n1cc(F)c(=O)[nH]c1=O)NC1C(O)OC(CO)C(O)C1O (centres undefined)
inactive: [3]; [7] 34% | [3]; at 50.0 µM 51% | [4]; [7] 22% | [5]; [7] 48%
active: [1]; [7] 80% | [1]; [8] 96% | [1]; at 50.0 µM 97.6% | [2]; [7] 83% | [2]; [8] 93% | [2]; at 50.0 µM 93.1% | [3]; [8] 84% | [4]; [8] 90% | [4]; at 50.0 µM 80% | [5]; [8] 90% | [5]; at 50.0 µM 88.2%

O=C(NCCl)Nc1ccccc1
inactive: [6]; [7] -3% | [6]; [8] 62% | [6]; at 50.0 µM 57.7% | [2]; [7] 8% | [2]; at 50.0 µM 67.9% | [3]; [7] 1% | [3]; [8] 65% | [3]; at 50.0 µM 17.9% | [4]; [7] 6% | [4]; at 50.0 µM 67.5% | [5]; [7] 6% | [5]; at 50.0 µM 66%
active: [2]; [8] 86% | [4]; [8] 79% | [5]; [8] 83%

Cc1cc(O)ccc1N=Nc1ccccc1
active: [6]; [8] 99% | [6]; at 50.0 µM 99.7% | [1]; [8] 99% | [1]; at 50.0 µM 99.8% | [4]; [8] 99% | [4]; at 50.0 µM 99.5% | [5]; [8] 99% | [5]; at 50.0 µM 99.7%
inactive: [6]; [7] 10% | [1]; [7] -1% | [4]; [7] 14% | [5]; [7] 1%

Cc1cc(Cc2cccc(Cl)c2)ccc1O
inactive: [1]; [7] -34% | [2]; [7] -2% | [3]; [7] -21% | [4]; [7] -20% | [5]; [7] -8%
active: [1]; [8] 99% | [1]; at 50.0 µM 99.7% | [2]; [8] 99% | [2]; at 50.0 µM 99.3% | [3]; [8] 99% | [3]; at 50.0 µM 99.4% | [4]; [8] 99% | [4]; at 50.0 µM 99.6% | [5]; [8] 99% | [5]; at 50.0 µM 99.5%

N#Cc1ccccc1NC1OCC(O)C(O)C1O (centres undefined)
inactive: [6]; [7] -149% | [6]; [8] -139% | [6]; at 50.0 µM 0.45% | [2]; [7] -61% | [2]; [8] -79% | [2]; at 50.0 µM 10.6% | [3]; [7] -58% | [3]; [8] -53% | [3]; at 50.0 µM 16.1% | [4]; [7] -67% | [4]; [8] -74% | [4]; at 50.0 µM 7.2% | [5]; [7] -145% | [5]; [8] -105% | [5]; at 50.0 µM -3.35%

Cc1cc2nc3n(c2cc1C)C(c1c(F)cccc1F)SC3 (centres undefined)
inactive: [6]; [7] 25% | [6]; [8] 24% | [6]; at 50.0 µM -6.85% | [2]; [7] 27% | [2]; [8] 24% | [2]; at 50.0 µM 9.1% | [3]; [7] 12% | [3]; [8] 23% | [3]; at 50.0 µM -6.1% | [4]; [7] 26% | [4]; [8] 25% | [4]; at 50.0 µM 30.5% | [5]; [7] 26% | [5]; [8] 22% | [5]; at 50.0 µM -0.35%

CC(=O)OC1COC(SC(=N)N)C(OC(C)=O)C1OC(C)=O (centres undefined)
inactive: [6]; at 50.0 µM 41.4% and 24.4% and 20% | [1]; at 50.0 µM 15.8% and 17.9% and -1.25% | [2]; at 50.0 µM 27.9% and 22.1% and 24.4% | [3]; at 50.0 µM 19.6% and -30.5% and -41.8% | [4]; at 50.0 µM 1.65% and 6.55% and -1.75% | [5]; at 50.0 µM 22.6% and 29.1% and 4.55%

NCC(=O)NC(CO)C(=O)O (centres undefined)
inactive: [6]; at 50.0 µM -8.05% and -12.9% and -12.8% | [1]; at 50.0 µM -10.5% and -5.1% and -4.35% | [2]; at 50.0 µM -12.2% and -2.65% and -3.75% | [3]; at 50.0 µM -34.1% and -5.75% and -10.1% | [4]; at 50.0 µM -24.7% and -11.4% and -3.6% | [5]; at 50.0 µM -3.35% and -12.8% and -9.4%

CSc1nc(=Nc2ccccc2)sn1-c1ccccc1
inactive: [1]; [7] 26% | [2]; [7] 27% | [3]; [7] 27% | [4]; [7] 41% | [5]; [7] 15%
active: [1]; [8] 98% | [1]; at 50.0 µM 99.5% | [2]; [8] 98% | [2]; at 50.0 µM 99.2% | [3]; [8] 97% | [3]; at 50.0 µM 99.4% | [4]; [8] 98% | [4]; at 50.0 µM 99.3% | [5]; [8] 98% | [5]; at 50.0 µM 99%

CC(=O)OCC1OC(N2CCc3cc([N+](=O)[O-])ccc32)C(OC(C)=O)C(OC(C)=O)C1OC(C)=O (centres undefined)
inactive: [6]; [7] 2% | [6]; [8] -4% | [6]; at 50.0 µM -15.4% | [2]; [7] 3% | [2]; [8] 23% | [2]; at 50.0 µM -9.2% | [3]; [7] 7% | [3]; [8] -3% | [3]; at 50.0 µM 41.9% | [4]; [7] 3% | [4]; [8] 1% | [4]; at 50.0 µM -3.25% | [5]; [7] 11% | [5]; [8] 18% | [5]; at 50.0 µM -16.8%

COC(=O)c1nc(Cl)nc(Cl)c1N
inactive: [1]; [7] 14% | [2]; [7] 11% | [3]; [7] -3% | [4]; [7] 7% | [5]; [7] 11%
active: [1]; [8] 95% | [1]; at 50.0 µM 97.3% | [2]; [8] 92% | [2]; at 50.0 µM 98.2% | [3]; [8] 92% | [3]; at 50.0 µM 96% | [4]; [8] 95% | [4]; at 50.0 µM 97.8% | [5]; [8] 96% | [5]; at 50.0 µM 98.2%
